The campaign covered roughly 5,500 compounds. About 2,000 (36%) were called active. Inconclusive results (about 18%) are left out. Rule as the data show it: active = normalized growth mostly below about 0.91 (no sharp cut-off); inconclusive = no clear call, values can overlap the other calls; inactive = mostly above about 0.92. This is one part of the list.
Test: chemical genetic growth profiling, strain panel (AID 1159580);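 also: tested at 20 µM; growth read once vehicle control cultures reached saturation at 30 °C; 1 = growth at the plate median or of vehicle wells; lower values mean less growth of the strain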
Conditions: growth OD

Measured: normalized growth

CCOC(=O)NNc1nncc2ccccc12
inactive: S. cerevisiae deletion strains, locus YJR066W, strain TOR1, hits give low values 0.978 | S. cerevisiae deletion strains, locus YJR075W, strain HOC1, hits give low values 0.997 | S. cerevisiae deletion strains, locus YKL009W, strain mrt4, hits give low values 0.986 | S. cerevisiae deletion strains, locus YKL068W, hits give low values 0.984 | S. cerevisiae deletion strains, locus YKL085W, strain MDH1 (second series), hits give low values 0.992 | S. cerevisiae deletion strains, locus YKL085W, strain MDH1, hits give low values 0.992 | S. cerevisiae deletion strains, locus YKL160W, strain elf1, hits give low values 1.02 | S. cerevisiae deletion strains, locus YKL190W, strain CNB1, hits give low values 0.998 | S. cerevisiae deletion strains, locus YKR001C, strain vps1, hits give low values 0.983 | S. cerevisiae deletion strains, locus YKR026C, strain gcn3, hits give low values 1.02 | S. cerevisiae deletion strains, locus YKR091W, strain srl3, hits give low values 1 | S. cerevisiae deletion strains, locus YLL001W, strain dnm1, hits give low values 0.986 | S. cerevisiae deletion strains, locus YLL026W, hits give low values 1 | S. cerevisiae deletion strains, locus YLL041C, strain sdh2, hits give low values 1.01 | S. cerevisiae deletion strains, locus YLR027C, strain aat2, hits give low values 1 | S. cerevisiae deletion strains, locus YLR039C, strain RIC1, hits give low values 1.03 | S. cerevisiae deletion strains, locus YLR058C, strain SHM2, hits give low values 0.992 | S. cerevisiae deletion strains, locus YLR102C, strain apc9, hits give low values 0.979 | S. cerevisiae deletion strains, locus YLR113W, strain HOG1, hits give low values 0.967 | S. cerevisiae deletion strains, locus YLR221C, strain rsa3, hits give low values 0.976 | S. cerevisiae deletion strains, locus YLR258W, strain gsy2, hits give low values 1.04 | S. cerevisiae deletion strains, locus YLR262C, strain YPT6 (second series), hits give low values 1.01 | S. cerevisiae deletion strains, locus YLR262C, strain YPT6, hits give low values 1.02 | S. cerevisiae deletion strains, locus YLR268W, strain sec22, hits give low values 0.968 | S. cerevisiae deletion strains, locus YLR320W, strain mms22, hits give low values 0.92 | S. cerevisiae deletion strains, locus YLR330W, strain CHS5, hits give low values 0.992 | S. cerevisiae deletion strains, locus YLR342W, strain FKS1 (second series), hits give low values 0.973 | S. cerevisiae deletion strains, locus YLR342W, strain FKS1, hits give low values 1.03 | S. cerevisiae deletion strains, locus YLR357W, strain rsc2, hits give low values 1.06 | S. cerevisiae deletion strains, locus YLR370C, strain arc18, hits give low values 1.02 | S. cerevisiae deletion strains, locus YLR371W, strain rom2, hits give low values 0.977 | S. cerevisiae deletion strains, locus YLR384C, strain iki3, hits give low values 0.989 | S. cerevisiae deletion strains, locus YLR418C, strain cdc73, hits give low values 0.957 | S. cerevisiae deletion strains, locus YML016C, strain PPZ1, hits give low values 0.991 | S. cerevisiae deletion strains, locus YML032C, strain rad52, hits give low values 0.97 | S. cerevisiae deletion strains, locus YML120C, strain ndi1, hits give low values 0.992 | S. cerevisiae deletion strains, locus YML124C, strain tub3, hits give low values 0.983 | S. cerevisiae deletion strains, locus YMR058W, strain fet3, hits give low values 1.01 | S. cerevisiae deletion strains, locus YMR078C, strain ctf18, hits give low values 0.983 | S. cerevisiae deletion strains, locus YMR125W, strain sto1, hits give low values 1.03 | S. cerevisiae deletion strains, locus YMR129W, hits give low values 0.988 | S. cerevisiae deletion strains, locus YMR205C, strain PFK2, hits give low values 0.993 | S. cerevisiae deletion strains, locus YMR223W, strain ubp8, hits give low values 0.972 | S. cerevisiae deletion strains, locus YMR231W, strain pep5, hits give low values 0.997 | S. cerevisiae deletion strains, locus YMR307W, strain GAS1, hits give low values 0.972 | S. cerevisiae deletion strains, locus YNL067W, strain RPL9B, hits give low values 1.01 | S. cerevisiae deletion strains, locus YNL071W, strain lat1, hits give low values 1.01 | S. cerevisiae deletion strains, locus YNL128W, strain TEP1, hits give low values 0.967 | S. cerevisiae deletion strains, locus YNL183C, strain NPR1, hits give low values 0.934 | S. cerevisiae deletion strains, locus YNL209W, strain ssb2, hits give low values 1.01 | S. cerevisiae deletion strains, locus YNL233W, strain BNI4, hits give low values 0.998 | S. cerevisiae deletion strains, locus YNL248C, strain rpa49, hits give low values 1.06 | S. cerevisiae deletion strains, locus YNL250W, strain rad50, hits give low values 0.995 | S. cerevisiae deletion strains, locus YNL271C, strain bni1, hits give low values 0.973 | S. cerevisiae deletion strains, locus YNL298W, strain CLA4, hits give low values 0.985 | S. cerevisiae deletion strains, locus YNL307C, strain MCK1, hits give low values 0.977 | S. cerevisiae deletion strains, locus YNL322C, strain KRE1 (second series), hits give low values 1.05 | S. cerevisiae deletion strains, locus YNL322C, strain KRE1, hits give low values 0.998 | S. cerevisiae deletion strains, locus YNR049C, strain mso1, hits give low values 1 | S. cerevisiae deletion strains, locus YNR052C, strain pop2, hits give low values 0.966 | S. cerevisiae deletion strains, locus YOL006C, strain TOP1, hits give low values 1.02 | S. cerevisiae deletion strains, locus YOL012C, strain htz1 1.25 | S. cerevisiae deletion strains, locus YOL147C, strain pex11, hits give low values 0.98 | S. cerevisiae deletion strains, locus YOR001W, strain rrp6, hits give low values 0.97 | S. cerevisiae deletion strains, locus YOR061W, strain CKA2, hits give low values 0.986 | S. cerevisiae deletion strains, locus YOR069W, strain VPS5, hits give low values 0.986 | S. cerevisiae deletion strains, locus YOR070C, strain gyp1, hits give low values 1.01 | S. cerevisiae deletion strains, locus YOR080W, strain dia2, hits give low values 1.02 | S. cerevisiae deletion strains, locus YOR083W, strain WHI5, hits give low values 0.99 | S. cerevisiae deletion strains, locus YOR106W, strain vam3, hits give low values 1.05 | S. cerevisiae deletion strains, locus YOR136W, strain idh2, hits give low values 0.981 | S. cerevisiae deletion strains, locus YOR144C, strain elg1, hits give low values 0.983 | S. cerevisiae deletion strains, locus YOR184W, strain ser1, hits give low values 0.98 | S. cerevisiae deletion strains, locus YOR231W, strain MKK1, hits give low values 0.952 | S. cerevisiae deletion strains, locus YOR265W, strain rbl2, hits give low values 0.992 | S. cerevisiae deletion strains, locus YOR270C, strain vph1, hits give low values 1.06 | S. cerevisiae deletion strains, locus YOR290C, strain snf2, hits give low values 1.05 | S. cerevisiae deletion strains, locus YOR316C, strain cot1, hits give low values 0.976 | S. cerevisiae deletion strains, locus YPL051W, strain arl3, hits give low values 1.02 | S. cerevisiae deletion strains, locus YPL055C, strain LGE1, hits give low values 1.04 | S. cerevisiae deletion strains, locus YPL078C, strain atp4, hits give low values 1.07 | S. cerevisiae deletion strains, locus YPL106C, strain sse1, hits give low values 1.04 | S. cerevisiae deletion strains, locus YPL240C, strain hsp82, hits give low values 1.01 | S. cerevisiae deletion strains, locus YPL241C, strain CIN2, hits give low values 0.993 | S. cerevisiae deletion strains, locus YPL256C, strain CLN2, hits give low values 0.955 | S. cerevisiae deletion strains, locus YPR119W, strain clb2, hits give low values 0.975 | S. cerevisiae deletion strains, locus YPR141C, strain kar3, hits give low values 0.973 | S. cerevisiae deletion strains, locus YPR163C, strain tif3, hits give low values 0.969 | S. cerevisiae deletion strains, locus YPR167C, strain met16, hits give low values 0.975 | S. cerevisiae deletion strains, strain wtn01, hits give low values 1.01 | S. cerevisiae strains, strain wild type, hits give low values 1

— PubChem BioAssay AID1159580 (chemical genetic matrix, 2015)
